According to PubChem BioAssay AID602192 (The Scripps Research Institute Molecular Screening Center, 2012):
Among all 2,400 compounds or so, about 750 (31%) were called active.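 The calls were made as follows: active = mean activation across replicates above the hit cutoff set in the earlier primary screen (cut at about 8% in these data); inactive = the rest.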 A selection follows.

The molecules below were run against Melanocortin receptor 4 (Homo sapiens) (UniProt P32245) (assay: MC4R beta-arrestin agonists, retest, confirmation, cell-based, luminescence, U2OS (AID 602192)). Conditions: U2OS MC4R beta-arrestin recruitment, at 8.9 µM, stronger effect = higher value, scaled DMSO 0%, Melanotan II 100%.
Sequence of Melanocortin receptor 4 (Homo sapiens) (P32245 whole entry, looked up): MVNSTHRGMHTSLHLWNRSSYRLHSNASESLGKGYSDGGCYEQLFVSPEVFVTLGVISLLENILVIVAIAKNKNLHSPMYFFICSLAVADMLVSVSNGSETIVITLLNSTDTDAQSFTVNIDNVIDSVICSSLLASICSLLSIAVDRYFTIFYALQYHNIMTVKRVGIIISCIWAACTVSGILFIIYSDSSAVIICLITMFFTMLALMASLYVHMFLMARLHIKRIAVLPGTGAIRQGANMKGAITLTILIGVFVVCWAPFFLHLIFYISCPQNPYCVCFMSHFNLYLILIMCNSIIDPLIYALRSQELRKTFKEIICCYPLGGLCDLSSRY

| Structure (SMILES) | activation |
| --- | --- |
| Cc1ccc(-n2cc3ccc([N+](=O)[O-])cc3n2)cc1 | 5.74% (inactive) |
| Cc1nn2cc(-c3ccc(Cl)cc3)cnc2c1Br | -1.24% (inactive) |
| Cc1c(-c2ccccc2)n[nH]c1C(=O)N=Nc1c(O)[nH]c2ccccc12 | 3.31% (inactive) |
| COc1ccc2nc(NC(=O)c3ccc(Br)s3)sc2c1 | 5.97% (inactive) |
| CN(C)C(=O)c1cccc(-c2cnc3c(NC=O)cc(-c4ccc(F)cc4)cn23)c1 | 9.94% (active) |
| COc1ccc(C)c(Cn2c(-c3nonc3N)nc3ccccc32)c1 | -0.25% (inactive) |
| COc1ccc2sc(-c3ccc(S(C)(=O)=O)cc3)c(C#Cc3cncn3C)c2c1 | 27.1% (active) |
| COc1ccc(OCC(=O)Nc2ccc(N3CCC(C)CC3)cc2)cc1 | 2.6% (inactive) |
| COc1ccccc1NC(=O)Nc1nnc(Cc2ccc(F)cc2)s1 | 4.89% (inactive) |
| CSc1nc2sc3c(c2c(=O)[nH]1)CCc1ccccc1-3 | 9.67% (active) |
| COC(=O)c1nc2n(n1)C(c1ccc([N+](=O)[O-])cc1)C(C(=O)Nc1ccc(Cl)cc1)=C(C)N2 (stereo not drawn) | -3.03% (inactive) |
| Cc1ccc(-c2csc(SCC(=O)Nc3cc(C)on3)n2)cc1 | 3.04% (inactive) |
| CCn1c(SCC(=O)Nc2cccc(F)c2)nnc1-c1cc2cc(Br)ccc2o1 | 2.27% (inactive) |
| CC(=O)c1cccc(-c2cnc3c(NC=O)cc(-c4ccc(N(C)C)cc4)cn23)c1 | 17.7% (active) |
| COc1ccc(Cl)cc1-n1c(C)cc(C(=O)OCC(=O)N2CC(=O)Nc3ccccc32)c1C | 10.5% (active) |
| Cn1c(=S)sc2ccc3ccccc3c21 | 2.83% (inactive) |
| COCCNc1nc(Nc2ccccc2Cl)c2sc(-c3ccccc3)cc2n1 | 11.8% (active) |
| CN(C)CCCN(C(=O)c1ccc(S(=O)(=O)N2CCCCCC2)cc1)c1nc2ccc(Br)cc2s1 | 15.3% (active) |
| COc1cccc(CNC(=O)c2nnn(CC(=O)Nc3cc(Cl)ccc3C)c2N)c1 | 2.75% (inactive) |
| COc1cc(NC(=O)c2cncc(-c3ccc(C#N)cc3)c2)cc(C(=O)Nc2cccc(C(F)(F)F)c2)c1 | 2.95% (inactive) |
| COC(=O)c1sccc1NC(=O)CCC1CCCC1 | 0.35% (inactive) |
| Cc1ccc(-n2nc3cc(Cl)c(NC(=O)c4ccco4)cc3n2)cc1 | 0.27% (inactive) |

| Structure (SMILES) | activation |
| --- | --- |
| Brc1ccc(-c2csc(N/N=C/c3cccnc3)n2)cc1 | -2.16% (inactive) |
| Cc1ccc(Sc2ccc(NC(=O)c3ccc(F)cc3)cc2C#N)cc1 | 2.18% (inactive) |
| COc1ccc(Nc2ncnc3sc(-c4ccccc4)cc23)c(OC)c1 | 5.2% (inactive) |
| COc1ccc(/C=N/NC(=O)Nc2ccc3nsnc3c2)c(OC)c1 | -0.12% (inactive) |
| O=C(CCCCCn1c(=S)[nH]c2cc3c(cc2c1=O)OCO3)N1CCN(c2ccc(F)cc2)CC1 | 5.47% (inactive) |
| COc1ccc(C(=O)n2nc(-c3ccc(C)cc3)nc2N)cc1OC | 0.77% (inactive) |
| O=C1N/C(=C/c2cccn2-c2ccccc2)C(=O)N1c1cccc(Cl)c1 | 13.2% (active) |
| Cc1csc(NC(=O)c2ccc(-c3ccc(Cl)cc3Cl)o2)n1 | 9.09% (active) |
| O=C(OCc1cn(-c2ccc(Cl)c(Cl)c2)nn1)c1ccccc1Cl | -2.69% (inactive) |
| COC(=O)c1c(C)[nH]c(C(=O)/C=C/c2ccc(Cl)cc2)c1C | 2.58% (inactive) |
| Cc1cccc(NC(=O)Nc2cccc(Oc3c(F)c(F)c(F)c(F)c3F)c2)c1 | -1.61% (inactive) |
| COC(=O)c1sccc1NC(=O)c1cc(OC)c(OC)c(OC)c1 | 3.33% (inactive) |
| Cc1ccc(-c2csc(NC(=O)Cn3[nH]c(=O)c4ccccc4c3=O)n2)cc1 | 2.98% (inactive) |
| COc1cc(/C=C2\Oc3ccc(C#Cc4ccc(O)cc4)cc3C2=O)cc(OC)c1 | 17.7% (active) |
| O=C(NC(c1ccc(-c2ccccc2)cc1)c1cnccn1)C1CCN(CCOc2ccc(Cl)cc2Cl)CC1 (stereo not drawn) | 7.32% (inactive) |
| O=C(NCCc1c[nH]c2ccc(Cl)cc12)c1ccc([N+](=O)[O-])cc1 | 3.47% (inactive) |
| NC(N)=Nc1nc(-c2ccccc2)c2cc(Cl)ccc2n1 | 19.8% (active) |
| O=C(NC(=S)Nc1cccc2c(O)cccc12)c1cccc(Br)c1 | 14.4% (active) |
| COc1ccc(-c2cc(NC=O)c3ncc(-c4ccccc4)n3c2)cc1OC | 17.6% (active) |
| O=C(CCCn1c(SCC(=O)c2ccc(F)cc2)nc2ccccc2c1=O)NCc1ccco1 | 4.27% (inactive) |
| CCOC(=O)c1nn(-c2ccccc2F)c2nc(Nc3ccccc3)cc(=O)n12 | 2.15% (inactive) |
| Cc1ccc(NC(=O)Nc2ccccc2)c(Br)c1 | 3.05% (inactive) |

| Structure (SMILES) | activation |
| --- | --- |
| COCCN(CCOC)S(=O)(=O)c1ccc(C(=O)Nc2nc3c(s2)CCc2ccccc2-3)cc1 | 0.54% (inactive) |
| COc1ccc(C(N)c2csc(NC(=O)Nc3cccc(C(F)(F)F)c3)n2)cc1 (stereo not drawn) | 11.5% (active) |
| O=C(CCCN1C(=O)/C(=C\c2ccco2)SC1=S)Nc1cccc2ccccc12 | -0.83% (inactive) |
| CC(=O)Nc1cc(-c2ccccc2F)cn2c(-c3cccc(C(F)(F)F)c3)cnc12 | 19% (active) |
| Cc1ccc2nc(-c3ccncc3)cc(C(=O)Nc3ccc(OC(F)F)cc3)c2c1 | 1.63% (inactive) |
| CC(=O)Nc1cc(-c2ccccc2N(C)C)cn2c(-c3ccc(F)c(Cl)c3)cnc12 | 26% (active) |
| COc1ccc(S(=O)(=O)N/N=C\c2ccc(OC)c(COc3ccc(C)cc3[N+](=O)[O-])c2)cc1 | 1.84% (inactive) |
| COc1ccc(CC(N)c2csc(NC(=O)NC(c3ccccc3)c3ccccc3)n2)cc1 (stereo not drawn) | 17.4% (active) |
| O=C(c1cc(-c2cccc(O)c2)on1)N1CCc2ccccc2C1 | -1.12% (inactive) |
| COc1ccc(Cn2c(C)c(C)c(C#N)c2NC(=O)Nc2ccc(F)cc2)cc1 | 2.83% (inactive) |
| CCOC(=O)c1c(-c2ccc(C)cc2C)csc1NC(=O)CSc1nnnn1C | -1.45% (inactive) |
| Cc1ccccc1NC(=O)c1ccc(COc2ccc3c(C)cc(=O)oc3c2)cc1 | 28.2% (active) |
| O=C(Nc1ccc2oc(-c3ccc4ccccc4c3)nc2c1)c1cccs1 | 3.96% (inactive) |
| CCN(CC)C(=O)Oc1ccc(Br)cc1C(=O)Nc1ccc(F)c(Cl)c1 | -3.02% (inactive) |
| COc1cccc(CNCCc2c[nH]c3ccccc23)c1OCc1ccccc1F | 32% (active) |
| CCN1CCN(CCNC(=O)c2ccc(/C=C3/Sc4ccccc4N(Cc4cccc(C)c4)C3=O)cc2)CC1 | 9.47% (active) |
| CCN1C[C@@H]2[C@@H]3C(=O)N(Cc4ccccc4)C(=O)[C@@H]3[C@](Cc3ccccc3)(C(=O)OC)N2C1=NC1CCCCC1 | 17% (active) |
| CCN(CC)S(=O)(=O)c1ccc(C)c(NC(=O)COc2ccc(Br)cc2Cl)c1 | 12.9% (active) |
| Cc1ccc(Nc2nnc(SCc3ccccc3)s2)cc1 | 9.35% (active) |
| COc1cccc2sc(N(CCCN(C)C)C(=O)C(c3ccccc3)c3ccccc3)nc12 | 19.5% (active) |
| CCc1ccc2c(c1)cc(CN(C(=S)Nc1ccccc1Cl)C1CC1)c1nnnn12 | 0.41% (inactive) |
| COc1ccc(C(=O)c2oc3ccc(Br)cc3c2NC(C)=O)cc1 | 1.93% (inactive) |

| Structure (SMILES) | activation |
| --- | --- |
| Cc1ccc(-n2nc(C)c(/C=N/NC(=O)c3cccs3)c2Cl)cc1 | 12% (active) |
| COc1ccc(Cc2nnc(NC(=O)c3ccc(OC)cc3OC)s2)cc1 | -0.87% (inactive) |
| O=C(CSc1ccccc1)Nc1nnc(/C=C/c2ccccc2)s1 | 32.6% (active) |
| O=C(OC12CC3CC(CC(C3)C1)C2)c1ccc(NCc2cc(O)ccc2O)cc1 | 5.55% (inactive) |
| Cc1cc(C)cc(C(=O)OCC(=O)NCCNC(=O)COC(=O)c2cc(C)cc(C)c2)c1 | 0.95% (inactive) |
| CSc1ccc(/C=N\NC(=O)COc2ccc(Cl)cc2Br)cc1 | 4.69% (inactive) |
| O=C(N/N=C/c1ccc(OC(=O)c2ccccc2Cl)cc1)c1ccc(O)cc1 | 10.9% (active) |
| Cc1ccc([C@H]2C[C@H](O)[C@@H](n3cc(COC(=O)c4ccccc4)nn3)CN2C(=O)C2CCCCC2)cc1 | 1.84% (inactive) |
| Cc1ccsc1/C=N/Nc1ccc(Cl)nn1 | 2.12% (inactive) |
| COc1ccc(S(=O)(=O)N2CCC(C(=O)OCC(=O)c3ccccc3)CC2)cc1[N+](=O)[O-] | 5.6% (inactive) |
| CCCCCCCCCCOC(=O)Cn1c(COc2ccc(C)cc2)[n+](C)c2ccccc21 | 29.9% (active) |
| CCCCNc1c(-c2cccc(Sc3ccc(OC)cc3)c2)nc2ccccn12 | 5.36% (inactive) |
| CC(=O)c1sc(NC(=O)CCCOc2ccccc2C)nc1C | 5.8% (inactive) |
| Oc1ccccc1N1CCN(c2ncnc3sc(-c4ccccc4)cc23)CC1 | 3.16% (inactive) |
| Cc1cc(OCc2cc(C(=O)NCc3cc(C(C)C)no3)no2)cc(C)c1Cl | -1.7% (inactive) |
| CC(C)c1ccc2c(c1)c(SC(C)(C)C)c(CC(C)(C)C(=O)O)n2Cc1ccc(Cl)cc1 | 6.79% (inactive) |
| COc1c(Cl)cc(C(=O)Nc2ccc(Cl)cn2)cc1Cl | 2.15% (inactive) |
| COc1cccc(-c2cnc3c(NC(C)=O)cc(-c4cc(F)ccc4OC)cn23)c1 | 27.2% (active) |
| Fc1ccccc1/C=N/Nc1cc(N2CCCCC2)ncn1 | -2.37% (inactive) |
| O=C(Nc1nc(-c2ccc(-c3ccccc3)cc2)cs1)c1cnccn1 | 10.5% (active) |
| Cc1cccc(C)c1OC(=O)CSc1nnc(-c2ccccc2)o1 | 2.94% (inactive) |
| O=C(NC1CCCCCC1)c1cccnc1Sc1ccc(Cl)cc1 | 0.48% (inactive) |
